Bioassay records deposited in PubChem by National Center for Advancing Translational Sciences (NCATS).
12-LOX inh: ALOX12 (human) lipoxygenase inhibition. P18054. purified 12hLO, xylenol orange hydroperoxide absorbance. Potency, µM (series often up to 108 µM), inactives show top-dose activity change, negative = inhibition, usual class: inhibitors. hit rate 1.1% among 580,000; note: potency is the fitted concentration of half-maximal effect; % is set by controls: 0 for no effect and ±100 for the full control effect
Target sequence (P18054 whole entry, looked up): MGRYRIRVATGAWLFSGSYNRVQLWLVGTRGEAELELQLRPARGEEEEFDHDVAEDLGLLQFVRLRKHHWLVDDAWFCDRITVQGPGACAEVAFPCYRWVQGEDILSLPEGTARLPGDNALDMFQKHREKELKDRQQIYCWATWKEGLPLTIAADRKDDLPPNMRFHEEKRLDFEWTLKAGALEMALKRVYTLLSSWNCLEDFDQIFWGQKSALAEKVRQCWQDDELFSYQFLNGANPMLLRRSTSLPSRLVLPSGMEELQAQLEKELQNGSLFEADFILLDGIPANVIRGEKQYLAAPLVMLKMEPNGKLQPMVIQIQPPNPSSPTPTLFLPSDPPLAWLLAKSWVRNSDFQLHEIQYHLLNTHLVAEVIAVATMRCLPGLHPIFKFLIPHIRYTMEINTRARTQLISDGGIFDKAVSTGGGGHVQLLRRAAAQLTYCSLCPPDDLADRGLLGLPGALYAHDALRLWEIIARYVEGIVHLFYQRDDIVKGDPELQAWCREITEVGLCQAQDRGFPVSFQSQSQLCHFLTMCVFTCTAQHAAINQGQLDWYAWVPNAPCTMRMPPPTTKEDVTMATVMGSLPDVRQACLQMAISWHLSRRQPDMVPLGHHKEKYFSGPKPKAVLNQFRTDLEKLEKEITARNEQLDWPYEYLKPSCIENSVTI
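Purified human 12hLO (150 nM final) in 25 mM Hepes, 0.01% Triton X-100, pH 7.0 was preincubated 15 min at room temperature with compound. Then 40 uM arachidonic acid was added, 30 min. Hydroperoxide was read by Fe-XO absorbance ratio 573/405 nm.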
AT treatment: potential ataxia-telangiectasia treatments restoring KAP-1 phosphorylation; F2112 A-T fibroblasts, KAP-1 phosphorylation AlphaLISA; neocarzinostatin DNA damage 30 min before lysis; Potency, µM (top dose mostly 57.5 µM), for inactives: at the highest dose activation, hits mostly activators; hit rate 0.19% among 320,000; AID 485349; note: potency is the fitted concentration of half-maximal effect; % of control where 0% means no effect; nearly all actives have a fitted effect of over 45% in size
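hTERT-immortalized A-T patient fibroblasts (F2112), 500 cells/well in OPTI-MEM, 1% FBS, got compounds for 60 min, then NCS for 30 min at 37C. Lysates were then assayed for phospho-KAP-1 by AlphaLISA (anti-pKAP1 donor, anti-KAP1 acceptor beads), 6 hr at 25C.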
hERG WT inh: blocks the wildtype human KCNH2 potassium channel; Q12809; U2OS, BacMam KCNH2, thallium flux FluxOr; stronger effect = lower value; activity change, % at 1.84 µM; hit rate 0.37% among 340,000;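 active = maximum activity change below -70%; inconclusive = maximum activity change between -70% and -50%; inactive = maximum activity change above -50%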; note: % is set by controls: 0 for no effect and ±100 for the full control effect
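U2OS cells transduced with wild-type KCNH2 virus are loaded with FluxOr dye for 45 min, and thallium flux is measured in kinetic reads before and after stimulation buffer. Rate constants are normalized to DMSO controls.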
KCNH2 3.1 block: blocks the human KCNH2 3.1 channel isoform | U2OS KCNH2 3.1, thallium flux FluxOr; stronger effect = lower value | activity change, % (tested at about 1.8 µM) | hit rate 0.95% among 340,000;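 active = maximum activity change below -70%; inconclusive = maximum activity change from -70% to -50%; inactive = maximum activity change above -50%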;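 note: thallium influx rate constant from kinetic fluorescence after stimulation buffer; % is set by controls: 0 for no effect and ±100 for the full control effect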
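Thallium flux via FluxOr fluorescence (Red40 quencher, 45 min loading) in U2OS cells virally expressing the KCNH2 3.1 isoform (1.77 x 10^8 /mL virus, overnight at 37 C). Rate constants from 2-min kinetic reads post-stimulation, normalised to positive and negative controls.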
* = called active by the depositor; ? = inconclusive; . = no result shown; ! = not active in a repeat; [ ] = another dose, or the depositor's remark. Compounds with a hit are over-represented: about 1.8% of the library has one in this group of screens. Unless noted, calls come from the whole dose curve; as a rule, active = well fitted curve in the direction sought with a large enough effect; inconclusive = small, poorly fitted or top-dose-only effect, or another doubt; inactive = no such curve, though single readings can be large; an effect the other way counts as inactive or inconclusive.

SMILES | 12-LOX inh | AT treatment | hERG WT inh | KCNH2 3.1 block
Cc1cccc(C)c1OCC(O)CN1CCc2ccccc2C1 (stereo unspecified) | ? | . | 12.0 | -0.7
S=c1[nH]nc(CSCCOc2ccccc2)o1 | ? | -6.7% | -2.0 | 0.6
O=C(CSc1nc2ccccc2o1)c1ccc2ccccc2c1 | -9.6% | . | . | .
Cc1nc2n(n1)C(O)c1cc([N+](=O)[O-])ccc1S2 (stereo unspecified) | . | 0.4% | . | .
Cc1ccc(N2C(=O)c3ccc(C(=O)N4CCN(Cc5ccccc5)CC4)cc3C2=O)cc1 | -5.1% | 0.0% | -145.3* | -201.9*
CC1CN(CCOc2ccc([N+](=O)[O-])cc2)CC(C)O1 (stereo unspecified) | -25.2% | 1.8% | 40.5 | -5.6
CN(C)CCC(=O)N1C/C(=C/c2ccccc2)C(=O)/C(=C\c2ccccc2)C1 | -24.2% | . | 47.1 | -72.3*
CCN1C(=O)C(CC(=O)Nc2ccc(OC)cc2)N(CCc2ccc(F)cc2)C1=S (stereo unspecified) | ? | 1.3% | -12.7 | 13.0
O=C(CSc1nccn1Cc1ccc2c(c1)OCO2)NCc1ccc2c(c1)OCO2 | -5.8% | . | . | .
COc1ccc(C(=O)C2CCN(C(=O)c3ccc(F)cc3)CC2)cc1 | ? | -3.3% | 0.5 | 0.4
CN(C)CCCSc1nc(N2CCOCC2)c2c(c1C#N)CCCC2 | 0.501µM* | . | . | .
COc1cccc(NC(=O)NC[C@H]2O[C@@H](CO)[C@@H](O)[C@H]2N2CCN(c3ccccc3OC)CC2)c1 | 17.8µM* | . | . | .
O=C(CN1CCCC1)Nc1ccccc1Sc1ccc(Cl)cc1 | -14.1% | 13.1% | 10.2 | -90.2*
Cc1ccc2c(=O)cc(CSc3ccccc3)[nH]c2c1C | -27.1% | . | . | .
COc1ccc2sc(SCCCS(=O)(=O)O)[n+](CCCS(=O)(=O)[O-])c2c1 | -9.2% | 27.2% | -156.2* | -203.4*
Cc1nn(C)c2c1c(-c1ccccc1)cc(=O)n2CC(=O)NC(C)c1ccccc1 (stereo unspecified) | 44.7µM* | . | . | .
Cc1cnc(C2CC2)n1C1CCCN(C(=O)C2CC2)C1 (stereo unspecified) | 26.9% | . | . | .
CN(CC(=O)Nc1c(Cl)cccc1Cl)CC(=O)N1CCC(Cc2ccccc2)CC1 | -7.0% | . | . | .
Cc1ccc2c(ccn2CCC(=O)Nc2nnc(CC(C)C)s2)c1 | -3.2% | . | . | .
CCOC(=O)N1CCc2c(sc(NC(=O)CN3CCOCC3)c2C(=O)Nc2ccccc2)C1 | -2.2% | 2.9% | 14.1 | -8.2
CC(=O)N(C)/C=C1\Sc2ccccc2C1=O | 35.5µM* | -11.0% | 6.2 | -8.1
COc1ccc(OC)c(NC2c3ncccc3C(=O)N2Cc2ccco2)c1 (stereo unspecified) | ? | 5.5% | 6.2 | -80.0*
CN(C)c1ccc(NC(=O)c2cccc(N(C)C)c2)cc1 | -39.9% | . | . | .
O=C(c1cc(COc2ccc(F)c(F)c2)on1)N1CCN(C2CCCCC2)C(=O)C1 | -2.1% | 2.1% | -6.4 | -125.4*
CCN(CC)c1ccc(/C=N/N2C(=O)c3ccccc3C2=O)cc1 | 4.1% | 4.8% | -1.0 | 2.9
SMILES | 12-LOX inh | AT treatment | hERG WT inh | KCNH2 3.1 block
NS(=O)(=O)c1ccc(CCNCc2ccccc2OCc2ccc(Cl)cc2)cc1 | -17.5% | -7.0% | -0.3 | -70.9*
CCN(CC)c1ccc(S(=O)(=O)N2CCOCC2)cc1NC(=O)CSc1nncn1C | 0.0% | 4.2% | -18.5 | -5.0
Cc1nnc(SCc2ccc(Cl)c(Cl)c2)s1 | -7.7% | 2.0% | 0.8 | -1.7
COc1cccc(S(=O)(=O)N2CC(n3cc(C(=O)NCC4CC4)nn3)C2)c1 | 17.8% | . | . | .
Cc1ccn2c(NC3CCCC3)c(-c3cccs3)nc2c1 | 31.6µM* | 12.0% | -9.7 | -2.1
Cc1cc(C)c2c(CN3CCCCC3)cc(=O)oc2c1 | 26.8% | -8.6% | 5.8 | 2.9
O=C(O/N=C\c1ccc(N2CCCCC2)c([N+](=O)[O-])c1)c1cccc(C(F)(F)F)c1 | 2.8% | -5.6% | -10.5 | -47.5
C[S+](=O)([O-])N1CC2(CCN(Cc3ccc(Cl)cc3)C2)Cc2ccccc21 (stereo unspecified) | 44.7µM* | . | . | .
COc1cccc(C2(CC#N)CCOC(C)(C)C2)c1 (stereo unspecified) | 13.5% | . | . | .
Cc1cc(C)c(C)c(SCC(=O)Nc2oc(C)c3c(C)n[nH]c(=O)c23)c1C | 25.1µM* | 0.2% | 2.0 | -3.3
O=C(CCc1ncc(-c2ccccc2F)o1)Nc1ccc(S(=O)(=O)NC2CC2)cc1 | -1.8% | . | . | .
COc1ccc(CN2C[C@@H]3[C@H](C2)N(CC2CCOCC2)C(=O)C(C)(C)[S+]3(=O)[O-])cc1O | 26.2% | . | . | .
CC(C)(C)c1[nH]c2ccc(F)cc2c1C=O | 8.9% | . | . | .
COc1cccc(-c2nn(C)c3sc(C(=O)NCc4ccc5c(c4)OCO5)cc23)c1 | 14.4% | 3.1% | -4.1 | -91.6*
CCN(CC)c1ccc(NC(=O)CCCOc2cccc(C)c2)cc1 | 39.8µM* | -4.8% | -0.2 | -5.5
CCN1CCN(Cc2ccc(NC(=O)c3ccc(C)c(NC(=O)C(=O)c4c[nH]c5ccccc45)c3)cc2C(F)(F)F)CC1 | ? | 7.0% | -131.7*! | -0.4
COc1cc(/C=C(\C#N)c2ccc(Cl)cc2)c(Br)cc1OCc1ccccc1 | 4.7% | . | . | .
O=C(CN1CCCCCC1)Nc1ccc(F)c(F)c1 | ? | 1.1% | 0.0 | 4.2
C=CCOc1ccc(C2NC(=O)c3ccccc3O2)cc1OC (stereo unspecified) | 3.2% | . | -75.2* | 6.0
O=C(C1CCC(Cn2c(=O)c3sccc3n(Cc3ccc(Cl)cc3)c2=O)CC1)N1CCCC1 (stereo unspecified) | -28.1% | . | . | .
COc1ccccc1-n1cc(-c2ccccc2)c2c(=S)nc[nH]c21 | 44.7µM* | 22.0% | 5.8 | 1.2
CC(=O)Nc1ccc(SC[C@H](Cc2ccccc2)N2CC[C@@H](C(C)(C)C)CCC2=O)cc1 | -10.2% | -13.2% | -12.8 | -96.8*
COC1CCN(C(=O)c2ccnc(-c3nnc4ccc(N5CCOCC5)nn34)c2)CC1 | 100µM* | . | . | .
C[S+](=O)([O-])N1CC2(CCN(Cc3cccc(C(N)=O)c3)C2)Cc2ccccc21 (stereo unspecified) | 7.4%[6.33 µM] | . | . | .
Cc1c(C(=O)N2CCC(c3nc4ccccc4o3)CC2)oc2ccccc12 | -23.3% | . | . | .
SMILES | 12-LOX inh | AT treatment | hERG WT inh | KCNH2 3.1 block
COC(=O)c1c(C)nc2ccccc2c1C(=O)O | -5.1% | 13.3% | 21.0 | -10.8
COc1ccc(/C=C/C(=O)c2ccc(C(=O)O)s2)cc1OC | 5.62µM* | . | . | .
Cc1ncc(CN2CCCC(C(=O)Nc3ccc(-c4cccc(F)c4)cc3)C2)n1C (stereo unspecified) | 79.2% | 9.2% | -16.8 | -84.2*
Cc1c(NS(C)(=O)=O)cccc1-c1nc2cccnc2s1 | 0.0% | -11.5% | 2.1 | -0.7
O=C(N/N=C\c1ccc(COc2ccc([N+](=O)[O-])cc2)o1)c1ccc(Cl)cc1 | 0.0% | -3.7% | ? | -76.8*
CC[C@]12c3[nH]c4ccccc4c3CCN1C(=O)C(CC(=O)NCCN1CCOCC1)C[C@@H]2C(=O)N1CCN(C(=O)C2CC2)CC1 (stereo partly specified) | -6.7% | 11.5% | -114.1* | 5.9
CC1CN(Cc2ccccc2)c2ccccc2NC1=S (stereo unspecified) | 35.5µM* | 10.4% | -0.4 | -2.8
Cc1cc(C(=O)Nc2ccc(C(=O)O)cc2)c(C)o1 | -14.1% | -3.9% | -12.1 | 11.3
NCCCC[C@@H]1NC(=O)[C@H](CCC(=O)O)NC(=O)c2cc([N+](=O)[O-])cc(I)c2SC[C@@H](C(=O)NCC(N)=O)NC1=O | 39.8µM* | -1.5% | -18.0 | 11.8
